Experiment [1] is described as follows: NCI Yeast Anticancer Drug Screen. Data for the rad50 strain (AID 155).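 Note: 0% = growth of vehicle-only cultures of the same strain.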 The conditions noted are these: S. cerevisiae rad50 strain growth inhibition, stronger effect = higher value. The method in brief: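 Growth of the mutant yeast was measured after compound exposure and referenced to vehicle-treated cultures.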
Experiment [2] is described as follows: NCI Yeast Anticancer Drug Screen. Data for the mec2-1 strain (AID 157). The conditions noted are these: S. cerevisiae mec2-1 strain, stronger effect = higher value. The method in brief:
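Mutant yeast (mec2-1) grown with compound; growth inhibition relative to vehicle control reported.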

Experiment [3] can be described thus: NCI Yeast Anticancer Drug Screen. Data for the sgs1 mgt1 strain (AID 161).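 Note: 0% = growth of cultures given vehicle only.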 Particulars: S. cerevisiae sgs1 mgt1 strain, stronger effect = higher value. The method in brief: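 This yeast growth screen uses a strain with defined DNA-repair lesions; compound-treated growth is compared with vehicle-treated growth.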
Experiment [4] is described as follows: NCI Yeast Anticancer Drug Screen. Data for the cln2 rad14 strain (AID 165).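 Note: 0% = growth equal to vehicle treated cultures.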 The conditions noted are these: S. cerevisiae cln2 rad14 strain, stronger effect = higher value. The method in brief: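 Readout is yeast growth inhibition versus vehicle-treated controls, using a strain with cln2 and rad14 alterations exposed to compound.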
Experiment [5] in a line: NCI Yeast Anticancer Drug Screen. Data for the bub3 strain (AID 167). Particulars: S. cerevisiae bub3 mutant strain, stronger effect = higher value. An outline of the steps: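 Whole-cell yeast assay. The mutant strain was incubated with compounds, and growth inhibition was determined by comparison with vehicle-treated cells.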
Experiment [6] is described as follows: NCI Yeast Anticancer Drug Screen. Data for the mlh1 rad18 strain (AID 175). The conditions noted are these: S. cerevisiae mlh1 rad18 strain growth inhibition, stronger effect = higher value. An outline of the steps: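 Genetically defined yeast (DNA repair-deficient) exposed to compounds; growth inhibition determined relative to vehicle.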
The mark [7] stands for this setting: at 5.0 µM (retest, dose inferred, filed as 0.5).
[8] abbreviates: at 50.0 µM (retest, dose inferred, filed as 5.0).

From PubChem BioAssay (NCI) come the findings set out here.

SMILES strings stand for the structures. Several values for one entry are separate records, joined by “and”; a condition that tells them apart may be missing. Equal entries are not always repeated. This is part of a sample that, as a whole, favours compounds with a hit. Of some 79,000 tested, about 15% had one in any assay. More than one record can exist for a structure, and the calls need not agree. Activity calls are given as the source filed them. Cut-off read from the data, not from the text of the source: active = growth inhibition above about 70%; inactive = the rest.

Consider `C=C(C)C(=O)Oc1ccc(N=Nc2ccccc2)ccc1=O`, for which the growth inhibition was 2% (inactive) in experiment [1] (setting [7]); 89% (active) in experiment [1] (setting [8]); 95.3% (active) in experiment [1] (at 50.0 µM); 5% (inactive) in experiment [2] (setting [7]); 93% (active) in experiment [2] (setting [8]); 81% (active) in experiment [2] (at 50.0 µM). Further, the growth inhibition in experiment [3] (setting [7]) was 6% (inactive); in experiment [3] (setting [8]), 93% (active); in experiment [3] (at 50.0 µM), 93% (active); in experiment [4] (setting [7]) it was 4% (inactive); in experiment [4] (setting [8]) it was 77% (active); in experiment [4] (at 50.0 µM), 59.9% (inactive). The growth inhibition in experiment [5] (setting [7]) is -2% (inactive); in experiment [5] (setting [8]) it was 86% (active); in experiment [5] (at 50.0 µM), 81.8% (active); in experiment [6] (setting [7]), 12% (inactive); in experiment [6] (setting [8]), 96% (active); in experiment [6] (at 50.0 µM), 94.5% (active).
As to `CC1CC=CCC1C(=O)O` (centres undefined), the growth inhibition is 8% (inactive) in experiment [1] (setting [7]); -1% (inactive) in experiment [1] (setting [8]); 36% (inactive) and 9.75% (inactive) in experiment [1] (at 50.0 µM); 2% (inactive) in experiment [2] (setting [7]); -2% (inactive) in experiment [2] (setting [8]); -17.2% (inactive) and 28.9% (inactive) in experiment [2] (at 50.0 µM). The growth inhibition was 2% (inactive) in experiment [3] (setting [7]); -3% (inactive) in experiment [3] (setting [8]); -10.5% (inactive) and -4.9% (inactive) in experiment [3] (at 50.0 µM); 13% (inactive) in experiment [4] (setting [7]); 3% (inactive) in experiment [4] (setting [8]); -8.4% (inactive) and -41.3% (inactive) in experiment [4] (at 50.0 µM). Further, the growth inhibition is 6% (inactive) in experiment [5] (setting [7]); 2% (inactive) in experiment [5] (setting [8]); 33.3% (inactive) and -3.9% (inactive) in experiment [5] (at 50.0 µM); 4% (inactive) in experiment [6] (setting [7]); -5% (inactive) in experiment [6] (setting [8]); 9.65% (inactive) and 10.2% (inactive) in experiment [6] (at 50.0 µM).
On to `COC1/C=C\C=C(/C)C(=O)Nc2cc3nc4ccc(Br)cc4oc-3c(c2=O)CC(C)CC(OC)C(O)C(C)/C=C(\C)C1OC(N)=O` (centres undefined), for which the growth inhibition was 44% (inactive) in experiment [1] (setting [7]); 97% (active) in experiment [1] (setting [8]); 89.2% (active) in experiment [1] (at 50.0 µM); 57% (inactive) in experiment [2] (setting [7]); 98% (active) in experiment [2] (setting [8]); 90.9% (active) in experiment [2] (at 50.0 µM). Besides, the growth inhibition is 96% (active) in experiment [3] (setting [7]); 98% (active) in experiment [3] (setting [8]); 91.5% (active) in experiment [3] (at 50.0 µM); 85% (active) in experiment [4] (setting [7]); 92% (active) in experiment [4] (setting [8]); 89% (active) in experiment [4] (at 50.0 µM). For the same compound, the growth inhibition is 94% (active) in experiment [5] (setting [7]); 97% (active) in experiment [5] (setting [8]); 90.7% (active) in experiment [5] (at 50.0 µM); 57% (inactive) in experiment [6] (setting [7]); 98% (active) in experiment [6] (setting [8]); 88.1% (active) in experiment [6] (at 50.0 µM).
Regarding `Cc1ccc(C(C)C)c2c1CN(CCN1COc3c(C(C)C)ccc(C)c3C1)CO2`, the growth inhibition in experiment [1] (setting [7]) is -3% (inactive); in experiment [1] (setting [8]) it was 2% (inactive); in experiment [1] (at 50.0 µM) it was -3.9% (inactive); in experiment [2] (setting [7]), 0% (inactive); in experiment [2] (setting [8]) it was 3% (inactive); in experiment [2] (at 50.0 µM), 6.8% (inactive). Also, the growth inhibition was -3% (inactive) in experiment [3] (setting [7]); -1% (inactive) in experiment [3] (setting [8]); -13.8% (inactive) in experiment [3] (at 50.0 µM); -4% (inactive) in experiment [4] (setting [7]); 1% (inactive) in experiment [4] (setting [8]); -11.2% (inactive) in experiment [4] (at 50.0 µM). Further, the growth inhibition in experiment [5] (setting [7]) was -1% (inactive); in experiment [5] (setting [8]) it was -2% (inactive); in experiment [5] (at 50.0 µM) it was -2.95% (inactive); in experiment [6] (setting [7]) it was -1% (inactive); in experiment [6] (setting [8]) it was 4% (inactive); in experiment [6] (at 50.0 µM), -8.65% (inactive).
With `Cn1c(N)nc(=O)c2[nH]cnc21`, the growth inhibition in experiment [1] (setting [7]) is -1% (inactive); in experiment [1] (setting [8]), -1% (inactive); in experiment [1] (at 50.0 µM), -4.3% (inactive); in experiment [2] (setting [7]) it was -1% (inactive); in experiment [2] (setting [8]) it was -2% (inactive); in experiment [2] (at 50.0 µM) it was 11.8% (inactive). Moreover, the growth inhibition in experiment [3] (setting [7]) was -3% (inactive); in experiment [3] (setting [8]), -4% (inactive); in experiment [3] (at 50.0 µM) it was 6.9% (inactive); in experiment [4] (setting [7]), 2% (inactive); in experiment [4] (setting [8]), -3% (inactive); in experiment [4] (at 50.0 µM) it was 86.8% (active). Also, the growth inhibition in experiment [5] (setting [7]) was 1% (inactive); in experiment [5] (setting [8]), -3% (inactive); in experiment [5] (at 50.0 µM), -9.25% (inactive); in experiment [6] (setting [7]), -3% (inactive); in experiment [6] (setting [8]), 0% (inactive); in experiment [6] (at 50.0 µM) it was -17.2% (inactive).
As to `O=C1C(=Cc2c[nH]c3ccccc23)C(=O)c2ccccc21`, the growth inhibition in experiment [1] (setting [7]) is 11% (inactive); in experiment [1] (setting [8]) it was 93% (active); in experiment [1] (at 50.0 µM), -9.1% (inactive) and 69.2% (inactive); in experiment [2] (setting [7]), -24% (inactive); in experiment [2] (setting [8]) it was 96% (active); in experiment [2] (at 50.0 µM), -6.4% (inactive) and 69.5% (inactive). Moreover, the growth inhibition in experiment [3] (setting [7]) is -1% (inactive); in experiment [3] (setting [8]), 91% (active); in experiment [3] (at 50.0 µM), 0.1% (inactive) and 71.1% (active); in experiment [4] (setting [7]) it was 6% (inactive); in experiment [4] (setting [8]) it was 83% (active); in experiment [4] (at 50.0 µM), 2.15% (inactive) and 32.4% (inactive). In addition, the growth inhibition in experiment [5] (setting [7]) was 3% (inactive); in experiment [5] (setting [8]), 95% (active); in experiment [5] (at 50.0 µM) it was -15.7% (inactive) and 62.8% (inactive); in experiment [6] (setting [7]), -1% (inactive); in experiment [6] (setting [8]), 96% (active); in experiment [6] (at 50.0 µM) it was -1.65% (inactive) and 78.5% (active).
As for `CC(C)OP(=O)(OC(C)C)C(=Nc1ccccc1)NNc1ccc([N+](=O)[O-])cc1`, the growth inhibition in experiment [1] (setting [7]) is -22% (inactive); in experiment [1] (setting [8]), -15% (inactive); in experiment [1] (at 50.0 µM), 71.1% (active); in experiment [2] (setting [7]), -21% (inactive); in experiment [2] (setting [8]) it was 2% (inactive); in experiment [2] (at 50.0 µM) it was 16.6% (inactive). Moreover, the growth inhibition in experiment [3] (setting [7]) was -13% (inactive); in experiment [3] (setting [8]), 15% (inactive); in experiment [3] (at 50.0 µM), 22.7% (inactive); in experiment [4] (setting [7]), -33% (inactive); in experiment [4] (setting [8]), -6% (inactive); in experiment [4] (at 50.0 µM), -18.8% (inactive). In addition, the growth inhibition in experiment [5] (setting [7]) is -17% (inactive); in experiment [5] (setting [8]), -20% (inactive); in experiment [5] (at 50.0 µM), 43.6% (inactive); in experiment [6] (setting [7]), -8% (inactive); in experiment [6] (setting [8]) it was 7% (inactive); in experiment [6] (at 50.0 µM) it was 44% (inactive).
Regarding `Nc1ncnc(N)c1N=O`, the growth inhibition in experiment [1] (setting [7]) is -19% (inactive); in experiment [1] (setting [8]), 1% (inactive); in experiment [1] (at 50.0 µM), 39% (inactive) and 21.6% (inactive); in experiment [2] (setting [7]), -13% (inactive); in experiment [2] (setting [8]), -3% (inactive); in experiment [2] (at 50.0 µM), 32.5% (inactive) and 4.05% (inactive). Further, the growth inhibition in experiment [3] (setting [7]) was 5% (inactive); in experiment [3] (setting [8]), 3% (inactive); in experiment [3] (at 50.0 µM), 67.5% (inactive) and 35.1% (inactive); in experiment [4] (setting [7]), 11% (inactive); in experiment [4] (setting [8]), 28% (inactive); in experiment [4] (at 50.0 µM) it was 39.3% (inactive) and 31.2% (inactive). In addition, the growth inhibition in experiment [5] (setting [7]) was -2% (inactive); in experiment [5] (setting [8]) it was 54% (inactive); in experiment [5] (at 50.0 µM) it was 62.6% (inactive) and 53.2% (inactive); in experiment [6] (setting [7]) it was -3% (inactive); in experiment [6] (setting [8]), 15% (inactive); in experiment [6] (at 50.0 µM), 34.5% (inactive) and 26.6% (inactive).
